# Laboratory results published in publication PMC11062922 (Nature Chemical Biology, 2023).
# Like-named read-outs stand apart in the source and are kept apart here.
# Tests used:
# Set-up in all cases: species or system human, MV4-11 + K-562 + COLO205 + SK-N-BE2 + OVCAR-8
# MAPK14 = conditions: read-out: apparent Kd, n = 1
# NLK = conditions: read-out: apparent Kd; compound concentrations:100 nM and 1000 nM (sheet 'Samples'); n = 1
# PKM = conditions: read-out: apparent Kd; compound concentrations:100 nM and 1000 nM (sheet 'Samples'); n = 1
# MAPKAPK2 = conditions: read-out: apparent Kd, n = 1
# NQO2 = conditions: read-out: apparent Kd; compound concentrations:100 nM and 1000 nM (sheet 'Samples'); n = 1
# TGFBR1 = conditions: read-out: apparent Kd; compound concentrations:100 nM and 1000 nM (sheet 'Samples'); n = 1
# TGFBR2 = conditions: read-out: apparent Kd; compound concentrations:100 nM and 1000 nM (sheet 'Samples'); n = 1
# MTOR = conditions: read-out: apparent Kd; compound concentrations: 100 nM and 1000 nM (sheet 'Samples'), CATDS: 7.1154294212896999E-2; n = 1
# PDGFRB = conditions: read-out: apparent Kd; compound concentrations: 100 nM and 1000 nM (sheet 'Samples'), CATDS: 5.6462124359458001E-2; n = 1
# PI4KA = conditions: read-out: apparent Kd; compound concentrations: 100 nM and 1000 nM (sheet 'Samples'), CATDS: 9.2469758478665204E-2; n = 1
# PI4KB = conditions: read-out: apparent Kd; compound concentrations: 100 nM and 1000 nM (sheet 'Samples'), CATDS: 6.1584731713773599E-2; n = 1
# PIK3C2A = conditions: read-out: apparent Kd; compound concentrations: 100 nM and 1000 nM (sheet 'Samples'), CATDS: 5.5656712709310899E-2; n = 1
# PIK3C2B = conditions: read-out: apparent Kd; compound concentrations: 100 nM and 1000 nM (sheet 'Samples'), CATDS: 0.103549921719069; n = 1
# PIK3CA = conditions: read-out: apparent Kd; compound concentrations: 100 nM and 1000 nM (sheet 'Samples'), CATDS: 0.27321348763970998; n = 1
# PIK3CB = conditions: read-out: apparent Kd; compound concentrations: 100 nM and 1000 nM (sheet 'Samples'), CATDS: 0.12993654601332599; n = 1
# PIK3CD = conditions: read-out: apparent Kd, compound concentrations: 100 nM and 1000 nM (sheet 'Samples'), n = 1
# PIK3CG = conditions: read-out: apparent Kd; compound concentrations: 100 nM and 1000 nM (sheet 'Samples'), CATDS: 0.28339263062776299; n = 1
# PRKDC = conditions: read-out: apparent Kd; compound concentrations: 100 nM and 1000 nM (sheet 'Samples'), CATDS: 5.8127762202415202E-2; n = 1
# PHKG2 = conditions: read-out: apparent Kd; compound concentrations:100 nM and 1000 nM (sheet 'Samples'); n = 1
# PIM2 = conditions: read-out: apparent Kd; compound concentrations:100 nM and 1000 nM (sheet 'Samples'); n = 1
# PIM3 = conditions: read-out: apparent Kd; compound concentrations:100 nM and 1000 nM (sheet 'Samples'); n = 1
# PKN3 = conditions: read-out: apparent Kd; compound concentrations:100 nM and 1000 nM (sheet 'Samples'); n = 1
# RIPK2 = conditions: read-out: apparent Kd; compound concentrations:100 nM and 1000 nM (sheet 'Samples'); n = 1
# MERTK = conditions: read-out: apparent Kd; compound concentrations:100 nM and 1000 nM (sheet 'Samples'); n = 1
# NNT = conditions: read-out: apparent Kd; compound concentrations:100 nM and 1000 nM (sheet 'Samples'); n = 1
# MAPK9 = conditions: read-out: apparent Kd; compound concentrations: 100 nM and 1000 nM (sheet 'Samples'), CATDS: 1; n = 1
# NQO1 = conditions: read-out: apparent Kd; compound concentrations: 100 nM and 1000 nM (sheet 'Samples'), CATDS: 0.21043150555446399; n = 1
# PBK = conditions: read-out: apparent Kd, n = 1
# MTHFD1 = conditions: read-out: apparent Kd; compound concentrations: 100 nM and 1000 nM (sheet 'Samples'), CATDS: 0.41943372694081998; n = 1
# TNK1 = conditions: read-out: apparent Kd; compound concentrations: 100 nM and 1000 nM (sheet 'Samples'), CATDS: 0.618875790720404; n = 1
# [1] = compound concentrations: 100 nM and 1000 nM (sheet 'Samples'), CATDS: 1
# [2] = compound concentrations:100 nM and 1000 nM (sheet 'Samples')
structure (smiles),measurement,setting,value
Cl.Cn1c(=O)c(Oc2ccc(F)cc2)cc2cnc(NC3CCOCC3)nc21 [RO3304882-001],potency estimated from few doses,MAPK14; [1],1030 nM
O=C(Nc1n[nH]c2cc(-c3cccc(F)c3)ccc12)C1CC1 [SB-735464],potency estimated from few doses,NLK,1810 nM
same,potency estimated from few doses,PKM,2130 nM
CCS(=O)(=O)c1ccc(OC)c(Nc2nccc(-c3c(-c4cccc(NC(=O)c5c(F)cccc5F)c4)nn4ncccc34)n2)c1 [GSK326180A],potency estimated from few doses,MAPKAPK2; [1],1390 nM
Cc1ccc(-c2cc(-c3c[nH]nc3-c3ccccn3)ccn2)cc1 [GW684088X],potency estimated from few doses,NQO2,741 nM
same,potency estimated from few doses,TGFBR1,490 nM
same,potency estimated from few doses,TGFBR2,2230 nM
COc1ccc(-c2cc3c(C)nc(N)nc3n([C@H]3CC[C@H](O)CC3)c2=O)cn1 [PFE-PKIS_40],potency estimated from few doses,MTOR,382 nM
same,potency estimated from few doses,PDGFRB,1550 nM
same,potency estimated from few doses,PI4KA,96.5 nM
same,potency estimated from few doses,PI4KB,875 nM
same,potency estimated from few doses,PIK3C2A,1720 nM
same,potency estimated from few doses,PIK3C2B,55.7 nM
same,potency estimated from few doses,PIK3CA,1.69 nM
same,potency estimated from few doses,PIK3CB,19.7 nM
same,potency estimated from few doses,PIK3CD; CATDS: 0.40484446782600397,0.817 nM
same,potency estimated from few doses,PIK3CG,1.57 nM
same,potency estimated from few doses,PRKDC,1260 nM
COc1cccc(-c2nc(-c3ccccc3)[nH]c2-c2ccncc2)c1 [SB-610250],potency estimated from few doses,MAPK14; [2],1050 nM
same,potency estimated from few doses,MAPKAPK2; [2],1480 nM
same,potency estimated from few doses,NQO2,131 nM
same,potency estimated from few doses,PHKG2,2340 nM
same,potency estimated from few doses,PIM2,1940 nM
same,potency estimated from few doses,PIM3,1430 nM
same,potency estimated from few doses,PKN3,1320 nM
same,potency estimated from few doses,RIPK2,204 nM
CS(=O)(=O)CCNCc1nc(-c2ccc3ncnc(Nc4ccc(F)c(Cl)c4)c3c2)cs1.Cl [GW461104A],potency estimated from few doses,MERTK,1190 nM
same,potency estimated from few doses,NNT,1740 nM
COC(=O)c1c(-c2ccccc2)c2cc(Br)ccc2c(=O)n1Cc1ccc(S(C)(=O)=O)cc1 [TPKI-100],potency estimated from few doses,MAPK9,1460 nM
C[C@@H](CS(C)(=O)=O)Nc1ncc2cc(Oc3ccc(F)cc3F)c(=O)n(C)c2n1 [RO5044198-000],potency estimated from few doses,"MAPK14; compound concentrations: 100 nM and 1000 nM (sheet 'Samples'), CATDS: 0.48313667011563999",88.4 nM
same,potency estimated from few doses,"MAPKAPK2; compound concentrations: 100 nM and 1000 nM (sheet 'Samples'), CATDS: 0.45912582310815703",97.4 nM
same,potency estimated from few doses,NQO1,1410 nM
Cn1ncc2cc(-c3cnc(N)c(Cl)c3N3CCC4(CCNC4=O)CC3)ccc21 [CCT251921],potency estimated from few doses,PBK; [2],1570 nM
CC(=O)N1CCC(Nc2ncc3cc(Oc4ccc(F)cc4F)c(=O)n(C)c3n2)CC1 [RO5043011-000],potency estimated from few doses,"MAPK14; compound concentrations: 100 nM and 1000 nM (sheet 'Samples'), CATDS: 0.40238945157455502",40.9 nM
same,potency estimated from few doses,MAPKAPK2; [2],14.2 nM
Cl.Cl.Cl.N#Cc1ccc(CCNc2nccc(-c3cccc(CN4CCNCC4)c3)n2)cc1.N#Cc1ccc(CCNc2nccc(-c3cccc(CN4CCNCC4)c3)n2)cc1 [GSK2137462A],potency estimated from few doses,"PBK; compound concentrations: 100 nM and 1000 nM (sheet 'Samples'), CATDS: 0.354579243895072",1350 nM
same,potency estimated from few doses,PIK3CD; CATDS: 0.84763293051447697,134 nM
Cc1cc(NCC(c2ccccc2)c2ccccc2)nc(NCc2ccc(C(F)(F)F)cc2)n1 [GW497681X],potency estimated from few doses,MTHFD1,2040 nM
same,potency estimated from few doses,TNK1,909 nM
